# Source: ChEMBL document CHEMBL2218924, “A broad activity screen in support of a chemogenomic map for kinase signalling research and drug discovery” (Biochem J, 2013)
# Biological target: Rho-associated protein kinase 2 (Homo sapiens) (UniProt O75116)
# Details: at 1 µM
# Chain of Rho-associated protein kinase 2 (Homo sapiens) (O75116 whole entry, looked up): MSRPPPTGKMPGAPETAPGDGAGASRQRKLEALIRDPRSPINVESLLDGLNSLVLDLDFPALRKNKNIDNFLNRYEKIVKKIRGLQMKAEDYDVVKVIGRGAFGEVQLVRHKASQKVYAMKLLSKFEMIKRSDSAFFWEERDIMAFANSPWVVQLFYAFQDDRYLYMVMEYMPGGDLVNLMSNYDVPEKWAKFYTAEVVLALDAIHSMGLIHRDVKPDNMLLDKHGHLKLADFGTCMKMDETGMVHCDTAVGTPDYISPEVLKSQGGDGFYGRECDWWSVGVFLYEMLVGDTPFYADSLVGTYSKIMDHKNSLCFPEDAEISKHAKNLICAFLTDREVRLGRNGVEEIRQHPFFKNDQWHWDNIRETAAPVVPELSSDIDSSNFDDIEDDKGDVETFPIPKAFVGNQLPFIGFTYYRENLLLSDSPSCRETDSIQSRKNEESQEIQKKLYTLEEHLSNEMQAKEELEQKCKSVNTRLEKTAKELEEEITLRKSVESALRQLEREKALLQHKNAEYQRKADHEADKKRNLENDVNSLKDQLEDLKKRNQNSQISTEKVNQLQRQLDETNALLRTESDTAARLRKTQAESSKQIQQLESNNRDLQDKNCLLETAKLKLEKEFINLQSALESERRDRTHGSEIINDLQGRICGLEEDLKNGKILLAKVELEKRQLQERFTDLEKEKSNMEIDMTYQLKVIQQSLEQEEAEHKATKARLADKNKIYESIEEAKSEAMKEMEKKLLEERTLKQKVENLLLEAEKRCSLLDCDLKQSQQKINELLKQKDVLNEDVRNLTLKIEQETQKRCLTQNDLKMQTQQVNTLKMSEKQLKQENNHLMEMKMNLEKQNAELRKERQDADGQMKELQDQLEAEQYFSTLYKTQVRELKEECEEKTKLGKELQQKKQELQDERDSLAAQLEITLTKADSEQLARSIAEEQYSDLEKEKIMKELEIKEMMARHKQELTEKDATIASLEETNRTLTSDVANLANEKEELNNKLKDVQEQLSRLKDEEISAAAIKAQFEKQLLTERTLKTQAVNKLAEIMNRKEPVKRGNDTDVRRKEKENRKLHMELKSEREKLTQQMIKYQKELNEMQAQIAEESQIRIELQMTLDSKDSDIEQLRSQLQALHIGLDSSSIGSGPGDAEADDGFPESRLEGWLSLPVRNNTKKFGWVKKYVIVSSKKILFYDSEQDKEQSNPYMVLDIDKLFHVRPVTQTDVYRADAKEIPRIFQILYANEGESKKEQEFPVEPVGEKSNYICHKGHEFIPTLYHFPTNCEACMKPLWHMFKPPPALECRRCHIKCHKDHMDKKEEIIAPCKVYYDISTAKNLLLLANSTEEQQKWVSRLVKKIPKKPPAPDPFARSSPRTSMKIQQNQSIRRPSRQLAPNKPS
row,SMILES,residual activity [%]
1,N#C/C(=C\c1ccc(O)c(O)c1)C(=O)NCc1ccccc1,103
2,O=S(=O)(c1cccc2cnccc12)N1CCCNCC1,25
3,Nc1nc(Nc2ccc(S(N)(=O)=O)cc2)nn1C(=O)c1c(F)cccc1F,16
4,CCCCc1c(-c2ccc(OC)cc2)[nH]c2nccnc12,79
5,Cn1c2ccccc2c2c3c(c4c5ccccc5n(CCC#N)c4c21)CNC3=O,43
6,CN(C)S(=O)(=O)c1ccc2c(c1)/C(=C/c1cc3c([nH]1)CCCC3)C(=O)N2,99
7,O=c1cc(N2CCOCC2)oc2c(-c3ccccc3)cccc12,100
8,O=C(c1cc2cc(O)ccc2[nH]1)c1cc2cc(O)ccc2[nH]1,67
9,c1ccc(-c2cnc(Nc3ccc(OCCN4CCCC4)cc3)s2)cc1,110
10,CCN1/C(=C/C(C)=O)Sc2ccc(OC)cc21,78
